Assay outcomes as filed in PubChem.
RT RNaseH block = blocks HIV-1 RNase H cleavage of RNA/DNA duplex | P04585 | RT-RNase H RNA/DNA duplex cleavage, fluorescence | inhibition, % at 10 µM | 65,000 compounds, 1.9% hits | AID 565; in the data active means inhibition above about 50%
A number is an active result; n = inactive. The full list was thinned out, with hits kept by preference.

SMILES	RT RNaseH block
N#Cc1c(N2CCN(C(=O)c3ccco3)CC2)nc(-c2ccccc2)c2c1CCCC2	n
O=C(CSc1nnc(-c2ccc(F)cc2)o1)Nc1ccc(S(=O)(=O)N2CCCC2)cc1	n
COC(=O)c1c(NC(=O)c2ccco2)sc(C)c1C	n
COC(=O)c1c(NC(=O)c2ccco2)sc(C(=O)Nc2ccc(F)cc2)c1C	55.8
Cc1ccnc2c(N3C(=O)C4C5C=CC(C5)C4C3=O)cccc12 (centres undefined)	n
Cc1ccccc1NC(=O)CSc1nc(N)c(C#N)c(-c2cccs2)c1C#N	n
COCCn1c(=O)c2c3c(sc2n(CC(N)=O)c1=O)CCCC3	n
Cc1cc2c(cc(C(=O)OCC(=O)NCc3cccs3)n2C(C)C)o1	n
CC1(C)Oc2ccc(NC(=O)C3COc4ccccc4O3)cc2O1 (centres undefined)	n
C=CCn1c2ccccc2c2nnc(SCN3C(=O)c4ccccc4C3=O)nc21	n
O=C(CCN1CCN(c2ccccc2F)CC1)Nc1ccc2c(c1)OCO2	n
CC(Nc1n[nH]c(=S)[nH]c1=O)C(=O)OCc1ccccc1 (centres undefined)	53.0
CCOC(=O)CSc1nc2cc(C)cc(C)c2cc1C#N	n
CCCCn1c(SCC(=O)NCc2cccs2)nc2c1c(=O)n(C)c(=O)n2C	n
CCn1c(C)nc2cc(S(=O)(=O)N3CCCCC3)ccc21	n
COc1cc(N2C(=O)NC3CC2(C)Oc2ccc(Br)cc23)cc(OC)c1OC (centres undefined)	n
Cc1cc(C(=O)CSc2nnnn2-c2ccc(Cl)cc2)c(C)n1CC1CCCO1 (centres undefined)	62.5
NC(=O)NC(Cc1ccccc1)C(=O)NCC1(N2CCCCC2)CCCCC1 (centres undefined)	n
CCN1C(=O)CC(C(=O)O)SC1=Nc1ccc(OC)cc1 (centres undefined)	n
COc1ccc(N2CCN(CCNC(=O)c3c(C)cc(=O)oc3C)CC2)cc1	n
C=COCCNC(=O)Nc1ccc(Cl)cc1Cl	n
COc1ccc(CCn2c(=N)c(C(=O)N3CCN(C)CC3)cc3c(=O)n4ccccc4nc32)cc1	n
Cc1cc2oc(=O)cc(CN3CCC(C)CC3)c2c(C)c1Cl	n
CCOC(=O)C1C(=O)Nc2nc3ccccc3n2C1C(C)C (centres undefined)	n
COc1nc(-c2ccc(Cl)cc2)ccc1-c1noc(-c2ccco2)n1	50.3
SMILES	RT RNaseH block
COC(=O)C1CCCN1C(=O)C1CCCN1C(=O)CNC(=O)OCc1ccccc1 (centres undefined)	n
CCOc1ccc(C2CC(=O)NC3=C2C(=O)CCC3)cc1Cl (centres undefined)	n
CCSc1nc2c(c(=O)[nH]c(=O)n2C)n1C	n
Cc1cc(Cl)ccc1OCc1nc(-c2ccc(O)cc2)n[nH]1	n
CCOc1ccccc1NC(=O)c1c(NC(=O)CNCc2ccco2)sc2c1CCC2	72.1
C=CCOc1cccc(C2/C(=C(/O)c3ccccc3)C(=O)C(=O)N2CCCN2CCOCC2)c1 (centres undefined)	n
COc1ccc(OC)c(N=c2oc3c(OC)cccc3cc2C(=O)NCc2ccco2)c1	88.1
O=C(CSc1nnc(-c2cccs2)n1-c1ccccc1)NCc1ccc2c(c1)OCO2	n
COc1ccc(OC)c(C(c2nnnn2C2CCCC2)N2CCN(c3ccccc3)CC2)c1 (centres undefined)	n
COC(=O)[C@H](CCSC)NC(=O)Nc1cc(C)ccc1C	n
C/C(N)=C(/C#N)C(=O)CSc1nnc(NC(C)C)s1	n
CCC(C)c1ccc(O)c(NC(=O)c2cncc(Br)c2)c1 (centres undefined)	n
N#Cc1c2c(c(=S)n(-c3ccccc3)c1N)CCCC2	70.1
O=C(NCc1ccco1)c1cc(-c2cccnc2)nc2ccccc12	n
O=C(Cn1ncc2c1-c1ccccc1OC2)N1CCN(Cc2ccc3c(c2)OCO3)CC1	n
COC(=O)c1cc(-c2ccc(OC)c(OC)c2)on1	n
O=c1c2[nH]c3ccccc3c2ncn1CCN1CCOCC1	n
COc1ccc(-c2ccc(-c3noc(C(C)C)n3)c(OC)n2)cc1	n
COC(=O)c1oc2ccc(Cl)cc2c1NC(C)=O	n
O=C(Cn1cc2c(n1)CCCC2)N1CCc2ccccc21	n
CCc1nnc(NC=C2C(=O)OC(C)(C)OC2=O)s1	n
CCOC(=O)Nc1sc2c(c1C(=O)OCC)CCC2	n
CC(=O)c1cccc(NC(=O)CCS(=O)(=O)c2cccc3nonc23)c1	n
Cc1ccc2c(nc3s/c(=C/c4cccs4)c(=O)n32)c1C	80.5
COc1ccc(S(=O)(=O)Nc2cc(C)c(O)cc2C(C)C)cc1	55.2
SMILES	RT RNaseH block
C=CCn1c(N)c(C(=O)N2CCN(C)CC2)sc1=S	n
CC1(C)Cc2c(C#N)c(N3CCN(C(=O)c4ccco4)CC3)nc(-c3ccco3)c2CS1	55.4
CCCC(=O)Nc1ccc(-c2nc3cc(C)c(C)cc3o2)c(O)c1	58.2
CCC12CCCN3CCC4(C(=C(C(=O)OC)C1)Nc1ccccc14)C32 (centres undefined)	n
N#Cc1nc(-c2cccs2)oc1NCc1ccc2c(c1)OCO2	n
Cn1c(=O)cc(SCC(=O)NCCN2CCN(c3ccccc3F)CC2)c2cc(Cl)ccc21	n
COC(=O)C1=C(N)Oc2cc(C)n(CC3CCCO3)c(=O)c2C1c1ccc(Cl)cc1 (centres undefined)	n
CCC1CCc2c(sc(NC(=O)c3ccoc3C)c2C(N)=O)C1 (centres undefined)	53.0
COC(=O)C(C)Sc1nc(-c2ccc(OC)cc2)nc2c1c(=O)n(C)c(=O)n2C (centres undefined)	n
O=C(NC1CCCc2ccccc21)C1CCN(C(=O)c2sccc2-n2cccc2)CC1 (centres undefined)	n
CCOC(=O)c1c(NC(=O)c2ccoc2C)sc2c1CCC2	n
C=CCn1c(Cc2nc3ccc(Cl)cc3[nH]2)n[nH]c1=S	58.0
CCOC(=O)c1ccc(NC(=O)CC2Sc3ncnn3C2=O)cc1 (centres undefined)	59.9
CCCCCc1nnc(NC(=O)C2CCCO2)s1 (centres undefined)	64.0
CCn1nnnc1SCC(=O)c1cc(OC)ccc1OC	n
CCCn1nnnc1SCC(=O)N(C(C)C)C(C)C	64.5
CCOC(=O)c1c(C)c(C(=O)NCc2cccnc2)c(C)n1CC	n
COc1ccc(OC)c(C(c2nnnn2CCc2ccccc2)N2CCC(C(N)=O)CC2)c1 (centres undefined)	n
Cc1cccc(NC(=O)CSc2nnc(-c3ccc(S(=O)(=O)N4CCCC4)cc3)o2)c1	n
Cc1nnc(Sc2nc(Sc3nnc(C)s3)nc(N3CCN(C)CC3)n2)s1	n
Cc1ccc2[nH]c(C)c(CN(C)C3CCN(C)CC3)c(=O)c2c1	n
CCCNC(=O)c1cc(-c2ccco2)on1	n
C/C(Cl)=C/CSc1nc2c(c(=O)[nH]c(=O)n2C)n1C(C)C	n
O=C(COC(=O)C1COc2ccccc2O1)NC(=O)Nc1ccc2c(c1)OCCO2 (centres undefined)	51.0
CCOCCCn1c(=N)c(C(N)=S)cc2c(=O)n3cccc(C)c3nc21	n
O=C(O)c1cccnc1SC1CC(=O)N(c2cccc(C(F)(F)F)c2)C1=O (centres undefined)	n
O=C1CCc2cc(S(=O)(=O)N3CCC(C(=O)NC4CCCc5ccccc54)CC3)ccc2N1 (centres undefined)	n
COc1ccc(N2Cc3ccccc3C2)cc1Cl	54.9
N#Cc1nc(-c2ccc(OCc3ccccc3)cc2)oc1NCCCn1ccnc1	n
